Pol beta inh – blocks human DNA polymerase beta activity. Pol beta primer extension/strand displacement, fluorescence kinetic. Potency, µM (titrated, usually from 114 µM), for the others: at the highest dose activity change, negative = inhibition, most hits filed as inhibitors. 1.3% of 340,000 active. AID 485314; further: potency means the concentration at half of the fitted maximal effect; on the % scale 0 is the no-effect control and ±100 the full control effect
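Reaction started by 50 nM substrate onto compound-treated Pol beta (10 nM, 15 min preincubation, room temperature); plates read at 0 min and 10 min. Normalized concentration-effect data fitted by four-parameter Hill equation.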
L3MBTL1 block – inhibitors of human L3MBTL1 | Q9Y468 | AlphaScreen L3MBTL1–H3K9me1 peptide binding | Potency, µM (top dose mostly 57.1 µM), without a hit: at the highest dose activity, negative = inhibition, actives largely listed as inhibitors | 0.66% of 230,000 active | AID 485360; further: potency means the concentration at half of the fitted maximal effect; on the % scale 0 is the no-effect control and ±100 the full control effect; nearly all actives have a fitted effect of over 60% in size
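L3MBTL1 (50 nM) pre-complexed 30 min with biotinylated H3(1-15)K9me1 peptide (75 nM), then compounds added for 30 min at room temperature; AlphaScreen streptavidin donor/nickel chelate acceptor beads (10 ug/mL final) read after 30 min dark incubation.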
Pol kappa inh-1 – inhibitors of human DNA polymerase kappa; Q9UBT6; purified Pol kappa, fluorescent DNA synthesis assay, 10 min; Potency, µM (series often up to 107 µM), without a hit: top-dose activity, negative = inhibition, usual class: inhibitors; 0.53% of 400,000 active; further: potency means the concentration at half of the fitted maximal effect; on the % scale 0 is the no-effect control and ±100 the full control effect
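Kinetic fluorescence screen: compound preincubated 15 min RT with 10 nM enzyme; 50 nM substrate (final) initiates; reads at 0/10 min.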
Pol iota inh – DNA polymerase iota (human) inhibition; AID 588590; 1% of 390,000 active; Pol iota fluorescent replication assay, 10 min; Potency, µM (titrated, usually from 115 µM), for inactives: top-dose activity, negative = inhibition, usual class: inhibitors; further: potency means the concentration at half of the fitted maximal effect
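Pol iota at 10 nM preincubated 15 min with compounds at room temperature; reaction started with fluorescent substrate, 50 nM final. Fluorescence read kinetically at 0 and 10 min; buffer-only wells as negative control.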
APE1 inh – inhibitors of human APE1 endonuclease. P27695. recombinant APE1, TAMRA/BHQ-2 abasic DNA cleavage fluorescence. Potency, µM (doses to about 65.8 µM), for inactives: at the highest dose activity change, negative = inhibition, actives largely listed as inhibitors. 0.35% of 350,000 active;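 further: potency means the concentration at half of the fitted maximal effect; plate controls were vehicle for no effect and reference inhibitor for full effect; nearly all actives have a fitted effect of over 55% in size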
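Compound pre-exposure to 0.75 nM APE1, 15 min at ambient temperature. Reaction initiated with 50 nM TAMRA/BHQ-2 THF substrate, read immediately in kinetic mode, 525 nm excitation, 598 nm emission.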
Pol eta inh-1 – DNA polymerase eta (human) inhibition; Q9Y253; 1.2% of 390,000 active; recombinant Pol eta, fluorescent DNA replication assay; Potency, µM (highest dose often 114 µM), inactives show top-dose activity change, negative = inhibition, actives largely listed as inhibitors; further: potency means the concentration at half of the fitted maximal effect; on the % scale 0 is the no-effect control and ±100 the full control effect
Target sequence (Q9Y253 whole entry, looked up): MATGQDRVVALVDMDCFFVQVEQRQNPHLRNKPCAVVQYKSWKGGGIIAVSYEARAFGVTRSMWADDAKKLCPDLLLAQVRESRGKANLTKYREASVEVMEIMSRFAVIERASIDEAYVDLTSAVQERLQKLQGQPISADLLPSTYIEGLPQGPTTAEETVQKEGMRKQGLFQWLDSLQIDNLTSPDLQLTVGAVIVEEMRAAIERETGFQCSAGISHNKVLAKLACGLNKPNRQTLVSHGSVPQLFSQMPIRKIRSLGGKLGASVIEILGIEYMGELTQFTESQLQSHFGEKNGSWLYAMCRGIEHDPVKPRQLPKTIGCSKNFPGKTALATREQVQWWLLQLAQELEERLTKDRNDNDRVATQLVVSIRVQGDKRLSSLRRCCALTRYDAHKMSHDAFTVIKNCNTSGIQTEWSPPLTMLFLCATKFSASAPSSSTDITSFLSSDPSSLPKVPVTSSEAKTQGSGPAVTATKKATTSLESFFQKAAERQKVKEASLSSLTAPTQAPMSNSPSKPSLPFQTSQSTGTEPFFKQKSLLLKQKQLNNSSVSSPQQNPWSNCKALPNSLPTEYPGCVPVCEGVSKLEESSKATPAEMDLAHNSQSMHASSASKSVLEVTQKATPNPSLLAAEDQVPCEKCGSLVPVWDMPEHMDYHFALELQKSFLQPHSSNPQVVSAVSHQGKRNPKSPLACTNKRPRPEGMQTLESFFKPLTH
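Pol eta (10 nM) was preincubated with compounds for 15 min at room temperature, after which fluorescent replication substrate (50 nM final) was added to start the reaction. Fluorescence was read kinetically at 0 and 10 min.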
BAZ2B inh – inhibits human BAZ2B bromodomain, hit validation; shares compounds with Pol kappa inh-1; AlphaScreen BAZ2B / biotin-H3K14Ac peptide displacement; Potency, µM, usual class: inhibitors; 100% of 25 active; AID 588809; calls by dose curve
AlphaScreen ctr – interferes with AlphaScreen signal in BAZ2B counterscreen; shares compounds with Pol kappa inh-1; AlphaScreen biotin-His6 peptide bead counterscreen, signal decrease; Potency, µM (doses to about 57.1 µM), for the others: at the highest dose activity change, negative = inhibition, actives largely listed as inhibitors; 25 tested, under 10 active;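 active means clear concentration-dependent signal drop in the bead assay lacking the target, so a primary-screen artifact; inconclusive means weak, partial or single-dose response; inactive means no response, so a real primary hit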
TbPGK inh – TbPGK inhibition, hit validation; shares compounds with Pol kappa inh-1; AID 686980; 79% of 500 active; TbPGK coupled GAPDH assay, Kinase-Glo luminescence; Potency, µM (top dose mostly 57.5 µM), for inactives: top-dose activity change, negative = inhibition, most hits filed as inhibitors; further: potency means the concentration at half of the fitted maximal effect; on the % scale 0 is the no-effect control and ±100 the full control effect; nearly all actives have a fitted effect of over 65% in size
Pol iota confirm – Inhibitors of human DNA polymerase iota, confirmation; 77% of 1,500 active; Pol iota primer extension, TAMRA/BHQ fluorescence; Potency, µM, usual class: inhibitors; shares compounds with Pol kappa inh-1; further: potency means the concentration at half of the fitted maximal effect
Pol kappa inh-2 – confirmation of human DNA polymerase kappa inhibitors. 76% of 920 active. shares compounds with Pol eta inh-1. Potency, µM, usual class: inhibitors. purified Pol-kappa, fluorescent strand-displacement substrate; further: potency means the concentration at half of the fitted maximal effect
Pol eta inh-2 – Pol eta (human) inhibition, cherry-pick confirmation; shares compounds with Pol eta inh-1; Pol eta primer extension, TAMRA/BHQ fluorescence, 10 min; Potency, µM, most hits filed as inhibitors; 64% of 2,600 active; further: potency means the concentration at half of the fitted maximal effect
The depositor's hits bear a star; ? = inconclusive; . = no result shown; [ ] = another dose, or the depositor's remark. Rows were chosen to be rich in hits. Some 2.5% of all compounds tested hit in one or more screens of this group. Unless noted, the call rests on the fitted dose curve; in most records, active means well fitted curve in the direction sought with a large enough effect; inconclusive means small, poorly fitted or top-dose-only effect, or another doubt; inactive means no such curve, though single readings can be large; an effect the other way counts as inactive or inconclusive.

SMILES	Pol beta inh	L3MBTL1 block	Pol kappa inh-1	Pol iota inh	APE1 inh	Pol eta inh-1	Pol iota confirm	Pol kappa inh-2	Pol eta inh-2	others
CSCCOC(=O)COc1ccc(/C=N/NC(=O)c2c(Cl)cnn2C)cc1	-1.5%	1.4%	-8.7%	164.5%	4.1%	-3.0%	.	.	.
CCN(CCCl)c1cc(CN(C)C)cc(NC(=O)c2ccc(C(=O)Nc3cc(CN(C)C)cc(N(CC)CCCl)c3)cc2)c1	.	.	?	28.2µM*	.	11.2µM*	23.8*	0.532*	.
C=C(C)C(=O)Nc1cccc(C2=NOC3(C2)C[C@@H](C(N)=O)N(C(=O)/C=C/CC)C3)c1 (some centres not stated)	3.55µM*	.	28.2µM*	15.8µM*	0.4%	7.94µM*	?	18.9*	19*	BAZ2B inh=10*;AlphaScreen ctr=-6.7%;TbPGK inh=?
C=C(C)C(=O)Nc1cccc(C2=NOC3(C2)C[C@@H](C(N)=O)N(C(=O)C2(C)CC2)C3)c1 (some centres not stated)	1.12µM*	.	44.7µM*	50.1µM*	?	3.16µM*	?	.	9.53*	BAZ2B inh=1.26*;AlphaScreen ctr=?;TbPGK inh=?
COC(=O)/C(C)=C\CC12OC(C)(C)C3CC(C=C4C(=O)c5c(OC)c6c(c(CC=C(C)C)c5OC431)OC(C)(CCC=C(C)C)C=C6)C2=O (configuration not stated)	.	.	-23.7%[60.1 µM]	.	-0.9%	.	.	.	.
CC(C)c1ccc(C(c2c(O)c3ccccc3oc2=O)c2c(O)c3ccccc3oc2=O)cc1	.	.	.	.	.	22.4µM*	?	37.7*	?
N#CC(C#N)=NNc1ccc(S(N)(=O)=O)cc1	-6.4%	.	44.7µM*	20µM*	?	12.6µM*	.	?	67.5*	TbPGK inh=-17.6%
CCOc1cc(/C=N/NC(=O)c2cccs2)ccc1OC(=O)N1CCOCC1	24.1%	-1.9%	-9.7%	13.3%	23.7%	-10.3%	.	.	.
CN1C(=O)C(=Cc2ccc(Sc3ccccc3)o2)C(=O)N(C)C1=S	.	.	?	?	.	44.7µM*	?	16.8*	37.9*
CCN1/C(=C/C=C/C2=[N+](CC)c3ccccc3C2(C)C)C(C)(C)c2ccccc21	.	.	.	.	.	31.6µM*	37.7*	67*	67.5*
CC(C)NC(=O)C(C)N1CCN(S(=O)(=O)c2ccc3ccccc3c2)CC1 (configuration not stated)	2.9%	.	1.9%	38.8%	-0.6%	10.8%	.	.	.
CCN(C[C@H]1N[C@@](CC)(C(=O)OC)[C@H]2C(=O)N(Cc3ccccc3)C(=O)[C@@H]12)C(=O)Nc1ccc(Cl)cc1	.	-2.1%	10.4%	38.1%	23.7%	-16.7%	.	.	.
COc1cc2cc(C(=O)N3CC(COS(C)(=O)=O)c4ccc(O)cc43)[nH]c2c(OC)c1OC (configuration not stated)	.	.	10µM*	1.78µM*	.	3.16µM*	4.74*	2.99*	6.75*
Cc1cccc(C)c1OCc1n[nH]c(=S)n1N	38.0%	3.2%	-6.8%	-5.6%	8.5%	0.2%	.	.	.
